In PMC7862700, “An all-to-all approach to the identification of sequence-specific readers for epigenetic DNA modifications on cytosine”:

Key:
Experiment in all cases: DAPPL (digital affinity profiling via proximity ligation, sequencing); 10 mM Tris-HCl pH 7.5, 50 mM NaCl, 1 mM DTT, 4% glycerol, room temperature, 30 min; GST-TFs on glutathione beads, 16-mer random dsDNA library, 0.1% formaldehyde crosslink after washing; high values mean tight binding
Settings in all cases: protein: recombinant; tags: N-terminal GST; dsDNA, one strand shown
FLI1 = molecular target: T1, FLI1 (Homo sapiens, UniProt Q01543 1-452)
T1 sequence: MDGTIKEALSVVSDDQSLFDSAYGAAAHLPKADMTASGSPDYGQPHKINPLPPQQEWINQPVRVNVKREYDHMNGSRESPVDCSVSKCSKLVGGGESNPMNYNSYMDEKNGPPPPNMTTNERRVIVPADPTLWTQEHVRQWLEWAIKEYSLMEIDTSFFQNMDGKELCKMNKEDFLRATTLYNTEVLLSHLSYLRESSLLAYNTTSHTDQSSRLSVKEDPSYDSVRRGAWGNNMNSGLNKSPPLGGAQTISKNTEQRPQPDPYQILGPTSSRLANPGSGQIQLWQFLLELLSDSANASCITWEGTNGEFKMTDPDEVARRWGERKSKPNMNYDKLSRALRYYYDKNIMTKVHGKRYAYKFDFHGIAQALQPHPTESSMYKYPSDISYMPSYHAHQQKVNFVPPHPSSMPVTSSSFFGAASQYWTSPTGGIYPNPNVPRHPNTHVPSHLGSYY
How it was run: (§1)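 After expression in yeast as GST fusions, human transcription factors were bound to glutathione beads, DNA-barcoded and mixed with a tag-only sample. The pools were incubated with 200 nmole of a 16-mer random double-stranded DNA library in Tris/NaCl/DTT/glycerol buffer (30 min, room temperature), washed and crosslinked with 0.1% formaldehyde. Proximity ligation with BsaI/T4 ligase ran for 1 h at 37 °C, before PCR amplification and sequencing on an Illumina NextSeq500. Binding signal is a hexamer's read frequency for a factor divided by its frequency for the tag-only sample.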

ELK1 = molecular target: T2, ELK1 (Homo sapiens, UniProt P19419 1-428)
T2 sequence: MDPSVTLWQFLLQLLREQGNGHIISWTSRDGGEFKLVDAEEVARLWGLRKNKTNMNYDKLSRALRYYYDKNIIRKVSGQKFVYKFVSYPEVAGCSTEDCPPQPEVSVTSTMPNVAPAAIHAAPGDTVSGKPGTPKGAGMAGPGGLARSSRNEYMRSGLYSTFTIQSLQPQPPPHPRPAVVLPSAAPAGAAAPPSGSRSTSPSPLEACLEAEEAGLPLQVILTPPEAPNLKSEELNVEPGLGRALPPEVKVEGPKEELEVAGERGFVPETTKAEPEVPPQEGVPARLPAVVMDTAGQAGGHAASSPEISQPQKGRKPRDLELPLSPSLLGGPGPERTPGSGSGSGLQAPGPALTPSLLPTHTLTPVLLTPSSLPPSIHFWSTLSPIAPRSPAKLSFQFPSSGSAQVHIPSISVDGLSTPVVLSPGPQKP
How it was run: as §1

GABPA = molecular target: T3, GABPA (Homo sapiens, UniProt Q06546 1-454)
T3 sequence: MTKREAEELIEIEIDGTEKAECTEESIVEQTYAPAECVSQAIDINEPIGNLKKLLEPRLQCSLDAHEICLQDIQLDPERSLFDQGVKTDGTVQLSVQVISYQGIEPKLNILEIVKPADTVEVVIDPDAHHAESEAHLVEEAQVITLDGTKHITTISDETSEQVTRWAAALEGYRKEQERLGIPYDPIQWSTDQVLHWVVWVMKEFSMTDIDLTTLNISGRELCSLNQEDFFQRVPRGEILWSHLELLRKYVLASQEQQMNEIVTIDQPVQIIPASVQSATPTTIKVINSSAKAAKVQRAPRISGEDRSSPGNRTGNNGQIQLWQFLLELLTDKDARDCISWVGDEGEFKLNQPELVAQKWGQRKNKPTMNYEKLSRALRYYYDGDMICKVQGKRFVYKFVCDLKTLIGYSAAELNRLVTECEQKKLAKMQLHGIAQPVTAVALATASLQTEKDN
How it was run: as §1

ELF1 = ELF1 (Homo sapiens, UniProt P32519 1-619)
How it was run: as §1

EHF = molecular target: T4, EHF (Homo sapiens, UniProt Q9NZC4 1-300)
T4 sequence: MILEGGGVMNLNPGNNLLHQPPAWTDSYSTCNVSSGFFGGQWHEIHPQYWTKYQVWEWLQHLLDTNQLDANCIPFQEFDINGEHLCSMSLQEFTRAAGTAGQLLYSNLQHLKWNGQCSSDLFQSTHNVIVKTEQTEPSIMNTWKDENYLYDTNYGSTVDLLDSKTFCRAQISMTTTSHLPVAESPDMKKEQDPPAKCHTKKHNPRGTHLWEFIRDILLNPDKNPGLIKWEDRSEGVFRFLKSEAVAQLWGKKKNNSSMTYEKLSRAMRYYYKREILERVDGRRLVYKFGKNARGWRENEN
How it was run: as §1

SPI1 = SPI1 (Homo sapiens, UniProt P17947 1-270)
How it was run: as §1

SPIB = SPIB (Homo sapiens, UniProt Q01892 1-262)
How it was run: as §1

ELK3 = molecular target: T5, ELK3 (Homo sapiens, UniProt P41970 1-407)
T5 sequence: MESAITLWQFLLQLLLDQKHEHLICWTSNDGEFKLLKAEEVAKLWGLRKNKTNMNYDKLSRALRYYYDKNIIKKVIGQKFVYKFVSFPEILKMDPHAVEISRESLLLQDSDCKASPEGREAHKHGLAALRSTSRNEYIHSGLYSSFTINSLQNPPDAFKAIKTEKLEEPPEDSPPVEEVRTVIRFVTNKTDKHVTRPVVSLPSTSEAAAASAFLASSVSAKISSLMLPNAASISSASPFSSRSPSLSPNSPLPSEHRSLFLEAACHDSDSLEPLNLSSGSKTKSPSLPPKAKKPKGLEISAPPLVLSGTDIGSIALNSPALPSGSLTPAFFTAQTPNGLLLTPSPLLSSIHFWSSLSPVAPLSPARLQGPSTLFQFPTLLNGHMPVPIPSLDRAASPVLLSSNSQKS
How it was run: as §1

FEV = molecular target: T6, FEV (Homo sapiens, UniProt Q99581 1-238)
T6 sequence: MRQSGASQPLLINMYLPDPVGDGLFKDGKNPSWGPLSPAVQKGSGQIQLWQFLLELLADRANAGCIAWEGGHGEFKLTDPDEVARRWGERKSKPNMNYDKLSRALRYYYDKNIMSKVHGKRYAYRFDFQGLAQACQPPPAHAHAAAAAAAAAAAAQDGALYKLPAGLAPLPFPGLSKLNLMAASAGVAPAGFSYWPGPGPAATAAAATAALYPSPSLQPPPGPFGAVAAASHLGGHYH
How it was run: as §1

ETV5 = ETV5 (Homo sapiens, UniProt P41161 1-510)
How it was run: as §1

SPIC = molecular target: T7, SPIC (Homo sapiens, UniProt Q8N5J4 1-248)
T7 sequence: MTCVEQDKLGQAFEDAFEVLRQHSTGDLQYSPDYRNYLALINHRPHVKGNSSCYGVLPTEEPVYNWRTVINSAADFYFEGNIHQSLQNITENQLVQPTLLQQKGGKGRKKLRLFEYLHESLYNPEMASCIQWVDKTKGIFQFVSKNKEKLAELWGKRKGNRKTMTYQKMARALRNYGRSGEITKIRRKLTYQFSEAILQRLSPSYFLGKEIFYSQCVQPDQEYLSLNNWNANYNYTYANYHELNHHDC
How it was run: as §1

ELF4 = ELF4 (Homo sapiens, UniProt Q99607 1-663)
How it was run: as §1

ELK4 = molecular target: T8, ELK4 (Homo sapiens, UniProt P28324-2 1-405)
T8 sequence: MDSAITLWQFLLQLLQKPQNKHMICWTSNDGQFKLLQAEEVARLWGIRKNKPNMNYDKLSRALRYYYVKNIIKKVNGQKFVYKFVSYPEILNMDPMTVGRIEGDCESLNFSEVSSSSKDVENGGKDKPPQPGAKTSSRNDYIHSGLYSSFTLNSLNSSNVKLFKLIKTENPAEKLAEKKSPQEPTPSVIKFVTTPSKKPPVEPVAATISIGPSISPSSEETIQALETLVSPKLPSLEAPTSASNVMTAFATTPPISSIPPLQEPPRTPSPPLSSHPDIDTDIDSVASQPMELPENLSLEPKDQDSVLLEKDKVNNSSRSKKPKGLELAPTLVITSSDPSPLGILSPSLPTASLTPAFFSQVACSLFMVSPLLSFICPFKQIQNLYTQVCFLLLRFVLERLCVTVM
How it was run: as §1

ETV2 = molecular target: T9, ETV2 (Homo sapiens, UniProt O00321 1-342)
T9 sequence: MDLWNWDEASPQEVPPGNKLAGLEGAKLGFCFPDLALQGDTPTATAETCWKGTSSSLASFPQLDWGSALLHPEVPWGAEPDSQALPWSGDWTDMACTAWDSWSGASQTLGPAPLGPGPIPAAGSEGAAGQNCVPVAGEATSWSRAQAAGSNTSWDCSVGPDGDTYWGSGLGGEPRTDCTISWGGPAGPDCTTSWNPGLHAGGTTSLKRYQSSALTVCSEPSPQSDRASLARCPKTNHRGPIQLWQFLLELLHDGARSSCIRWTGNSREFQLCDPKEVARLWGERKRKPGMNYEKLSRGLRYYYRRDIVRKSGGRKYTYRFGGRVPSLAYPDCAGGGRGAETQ
How it was run: as §1

ELF3 = molecular target: T10, ELF3 (Homo sapiens, UniProt P78545 1-371)
T10 sequence: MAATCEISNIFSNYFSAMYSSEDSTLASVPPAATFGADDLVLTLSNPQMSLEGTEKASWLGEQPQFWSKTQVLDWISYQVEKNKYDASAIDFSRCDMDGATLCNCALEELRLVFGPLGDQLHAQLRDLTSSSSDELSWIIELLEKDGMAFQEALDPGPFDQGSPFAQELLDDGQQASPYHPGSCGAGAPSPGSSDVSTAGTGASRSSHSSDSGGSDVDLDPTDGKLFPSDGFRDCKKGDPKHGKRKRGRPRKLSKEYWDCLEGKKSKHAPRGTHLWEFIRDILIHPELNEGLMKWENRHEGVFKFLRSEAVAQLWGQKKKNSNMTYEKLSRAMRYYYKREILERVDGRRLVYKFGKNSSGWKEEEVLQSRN
How it was run: as §1

ETV1 = ETV1 (Homo sapiens, UniProt P50549 1-477)
How it was run: as §1

Chain of ELF1 (P32519 whole entry): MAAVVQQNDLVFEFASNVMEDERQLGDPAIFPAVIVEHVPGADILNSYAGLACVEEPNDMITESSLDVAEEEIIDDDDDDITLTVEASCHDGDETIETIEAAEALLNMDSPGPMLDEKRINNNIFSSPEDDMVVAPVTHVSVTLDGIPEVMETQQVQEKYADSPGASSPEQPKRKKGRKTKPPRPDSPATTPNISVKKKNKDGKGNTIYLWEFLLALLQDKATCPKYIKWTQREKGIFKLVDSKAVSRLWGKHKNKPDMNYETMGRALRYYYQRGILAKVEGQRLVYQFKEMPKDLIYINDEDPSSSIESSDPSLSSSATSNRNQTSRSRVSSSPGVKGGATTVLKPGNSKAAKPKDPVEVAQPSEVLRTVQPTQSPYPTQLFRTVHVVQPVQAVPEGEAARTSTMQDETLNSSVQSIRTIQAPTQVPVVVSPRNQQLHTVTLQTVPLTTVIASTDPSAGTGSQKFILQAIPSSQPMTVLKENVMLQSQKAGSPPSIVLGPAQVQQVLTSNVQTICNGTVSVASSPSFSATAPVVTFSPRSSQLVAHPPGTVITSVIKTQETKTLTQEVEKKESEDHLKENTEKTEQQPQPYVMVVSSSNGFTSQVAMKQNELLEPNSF
Chain of ELF4 (Q99607 whole entry): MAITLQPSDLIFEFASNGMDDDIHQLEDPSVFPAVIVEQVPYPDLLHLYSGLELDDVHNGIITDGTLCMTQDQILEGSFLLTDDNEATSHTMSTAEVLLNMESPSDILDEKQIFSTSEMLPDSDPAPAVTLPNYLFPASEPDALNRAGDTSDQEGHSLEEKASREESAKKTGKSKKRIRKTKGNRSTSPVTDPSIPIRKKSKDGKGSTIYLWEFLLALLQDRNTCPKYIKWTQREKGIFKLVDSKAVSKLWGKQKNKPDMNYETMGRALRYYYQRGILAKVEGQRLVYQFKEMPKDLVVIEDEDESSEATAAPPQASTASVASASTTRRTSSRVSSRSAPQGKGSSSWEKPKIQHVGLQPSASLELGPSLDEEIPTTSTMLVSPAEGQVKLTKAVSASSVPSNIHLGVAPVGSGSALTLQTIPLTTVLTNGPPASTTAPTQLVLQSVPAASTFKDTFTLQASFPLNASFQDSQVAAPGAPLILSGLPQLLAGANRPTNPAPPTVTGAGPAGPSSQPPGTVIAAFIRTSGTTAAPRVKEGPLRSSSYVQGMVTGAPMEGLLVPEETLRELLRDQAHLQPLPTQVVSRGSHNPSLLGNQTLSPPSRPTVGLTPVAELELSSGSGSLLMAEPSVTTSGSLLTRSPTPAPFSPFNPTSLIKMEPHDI
Chain of ETV5 (P41161 whole entry): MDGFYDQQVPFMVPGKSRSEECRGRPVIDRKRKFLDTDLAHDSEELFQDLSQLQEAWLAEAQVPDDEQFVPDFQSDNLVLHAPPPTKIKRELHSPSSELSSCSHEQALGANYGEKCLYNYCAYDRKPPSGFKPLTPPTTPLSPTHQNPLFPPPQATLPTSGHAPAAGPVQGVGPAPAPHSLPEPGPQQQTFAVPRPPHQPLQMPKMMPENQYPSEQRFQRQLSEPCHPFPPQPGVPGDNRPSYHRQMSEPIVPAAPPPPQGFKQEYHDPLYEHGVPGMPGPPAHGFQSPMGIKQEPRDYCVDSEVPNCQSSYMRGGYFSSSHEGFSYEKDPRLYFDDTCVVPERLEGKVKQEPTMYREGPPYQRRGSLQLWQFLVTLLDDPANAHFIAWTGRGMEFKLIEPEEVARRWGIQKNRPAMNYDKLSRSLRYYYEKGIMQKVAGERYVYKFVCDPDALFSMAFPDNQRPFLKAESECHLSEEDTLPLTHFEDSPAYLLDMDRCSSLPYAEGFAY
Chain of SPIB (Q01892 whole entry): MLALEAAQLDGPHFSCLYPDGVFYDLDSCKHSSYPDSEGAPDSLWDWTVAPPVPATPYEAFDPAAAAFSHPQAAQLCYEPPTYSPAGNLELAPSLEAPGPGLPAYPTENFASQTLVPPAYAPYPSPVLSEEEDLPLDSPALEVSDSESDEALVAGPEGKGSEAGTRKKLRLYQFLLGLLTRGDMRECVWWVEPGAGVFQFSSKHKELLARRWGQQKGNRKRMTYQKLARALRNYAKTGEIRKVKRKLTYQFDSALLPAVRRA
Chain of ETV1 (P50549 whole entry): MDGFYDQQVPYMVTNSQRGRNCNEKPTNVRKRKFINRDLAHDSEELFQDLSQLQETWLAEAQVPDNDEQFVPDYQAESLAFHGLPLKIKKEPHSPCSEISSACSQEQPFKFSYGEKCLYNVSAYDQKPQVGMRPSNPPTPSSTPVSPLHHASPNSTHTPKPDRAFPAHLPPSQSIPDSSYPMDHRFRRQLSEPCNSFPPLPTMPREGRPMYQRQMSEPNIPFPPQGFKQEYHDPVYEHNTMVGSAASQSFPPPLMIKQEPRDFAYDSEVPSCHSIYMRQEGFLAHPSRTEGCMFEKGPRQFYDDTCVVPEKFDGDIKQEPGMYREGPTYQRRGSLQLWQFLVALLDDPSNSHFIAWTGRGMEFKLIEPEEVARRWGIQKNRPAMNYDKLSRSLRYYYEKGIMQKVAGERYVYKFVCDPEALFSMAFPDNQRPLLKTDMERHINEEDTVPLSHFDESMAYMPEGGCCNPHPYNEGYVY

Sequence	binding signal (FLI1)	binding signal (ELK1)	binding signal (GABPA)	binding signal (ELF1)	binding signal (EHF)	binding signal (SPI1)	binding signal (SPIB)	binding signal (ELK3)	binding signal (FEV)	binding signal (ETV5)	binding signal (SPIC)	binding signal (ELF4)	binding signal (ELK4)	binding signal (ETV2)	binding signal (ELF3)	binding signal (ETV1)
CTGCAG	1.13 fold enrichment (6-mer frequency, TF over GST control)	1.1 fold enrichment (6-mer frequency, TF over GST control)	1.16 fold enrichment (6-mer frequency, TF over GST control)	1.08 fold enrichment (6-mer frequency, TF over GST control)	1.18 fold enrichment (6-mer frequency, TF over GST control)	1.14 fold enrichment (6-mer frequency, TF over GST control)	1.08 fold enrichment (6-mer frequency, TF over GST control)	1.05 fold enrichment (6-mer frequency, TF over GST control)	1.1 fold enrichment (6-mer frequency, TF over GST control)	1.11 fold enrichment (6-mer frequency, TF over GST control)	1.37 fold enrichment (6-mer frequency, TF over GST control)	1.17 fold enrichment (6-mer frequency, TF over GST control)	1.26 fold enrichment (6-mer frequency, TF over GST control)	1.3 fold enrichment (6-mer frequency, TF over GST control)	1.02 fold enrichment (6-mer frequency, TF over GST control)	–
GTATGG	1.12 fold enrichment (6-mer frequency, TF over GST control)	1.04 fold enrichment (6-mer frequency, TF over GST control)	1.04 fold enrichment (6-mer frequency, TF over GST control)	1.08 fold enrichment (6-mer frequency, TF over GST control)	1.05 fold enrichment (6-mer frequency, TF over GST control)	1.06 fold enrichment (6-mer frequency, TF over GST control)	1.1 fold enrichment (6-mer frequency, TF over GST control)	–	1.01 fold enrichment (6-mer frequency, TF over GST control)	1.02 fold enrichment (6-mer frequency, TF over GST control)	1.08 fold enrichment (6-mer frequency, TF over GST control)	1.02 fold enrichment (6-mer frequency, TF over GST control)	1.01 fold enrichment (6-mer frequency, TF over GST control)	1.03 fold enrichment (6-mer frequency, TF over GST control)	1.04 fold enrichment (6-mer frequency, TF over GST control)	1.16 fold enrichment (6-mer frequency, TF over GST control)
